These results are taken from PubChem BioAssay AID1211 (NMMLSC, 2008).

SMILES strings stand for the structures. Activity calls are given as the source filed them. No rule for the calls is given here.

The experiment addresses Estrogen receptor (Homo sapiens) (UniProt P03372). Briefly: ERalpha ligand binders by competition, primary screen, cell-based, Cos7 ERalpha-GFP, flow cytometry (AID 1211).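 Also: 0% = DMSO vehicle wells and 100% = no E2-Alexa633 signal left.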 To be noted: fluorescent ligand competition, stronger effect = higher value.

Estrogen receptor (Homo sapiens), sequence (P03372 whole entry, looked up): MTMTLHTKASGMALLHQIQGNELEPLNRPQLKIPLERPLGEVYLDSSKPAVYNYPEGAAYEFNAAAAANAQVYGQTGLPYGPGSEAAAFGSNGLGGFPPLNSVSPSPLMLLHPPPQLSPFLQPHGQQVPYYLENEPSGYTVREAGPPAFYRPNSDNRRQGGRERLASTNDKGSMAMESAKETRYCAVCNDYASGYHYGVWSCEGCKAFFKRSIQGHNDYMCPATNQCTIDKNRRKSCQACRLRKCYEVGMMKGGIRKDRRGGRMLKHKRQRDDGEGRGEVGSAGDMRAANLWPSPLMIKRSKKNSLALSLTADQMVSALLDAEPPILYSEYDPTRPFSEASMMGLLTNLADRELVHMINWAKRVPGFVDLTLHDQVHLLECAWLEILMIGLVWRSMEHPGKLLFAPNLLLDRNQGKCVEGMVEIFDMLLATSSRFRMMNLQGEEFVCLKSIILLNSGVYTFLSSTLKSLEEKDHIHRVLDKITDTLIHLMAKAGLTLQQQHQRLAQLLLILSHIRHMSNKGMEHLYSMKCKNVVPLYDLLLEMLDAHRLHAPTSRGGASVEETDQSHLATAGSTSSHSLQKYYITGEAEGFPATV

`Cn1c(SCc2cc(=O)n3cc(Br)ccc3n2)nnc1C1COc2ccccc2O1` (stereo unspecified): the inhibition of ligand binding runs as follows: (at 10 µM) 19% (inactive); (binding inhibition, at 0.1 µM) 27%.

Turning to `O=C(Nc1cccc(-c2cn3cccnc3n2)c1)c1ccc2c(c1)OCO2`, the inhibition of ligand binding is 22% (inactive) (at 10 µM) and 10% (binding inhibition, at 0.1 µM).

Consider `Cc1cc(-c2ccccc2)nc2cc(C(N)=O)nn12`, for which the inhibition of ligand binding is, setting by setting: (at 10 µM) 42% (inactive); (binding inhibition, at 0.1 µM) 5%.

Take `Cc1ccc(N=Cc2ccc(O)cc2O)cc1F`: the inhibition of ligand binding was 29% (inactive) (at 10 µM) and 2% (binding inhibition, at 0.1 µM).

As to `Cc1nc2cc(-c3ccsc3-n3c(C)ccc3C)[nH]n2c(=O)c1Cl`, the inhibition of ligand binding reads like this: (at 10 µM) 30% (inactive); (binding inhibition, at 0.1 µM) 54%.

As to `COc1ccc(-c2nnc(-c3cc4c(ccc5ccccc54)oc3=O)o2)cc1`, the inhibition of ligand binding (at 10 µM) was 58% (inactive) and the inhibition of ligand binding (binding inhibition, at 0.1 µM) came to 35%.

For `Cc1cc(O)ccc1C1(c2ccc(O)cc2C)OC(=O)c2ccccc21`, the inhibition of ligand binding by setting is: (at 10 µM) 28% (inactive); (binding inhibition, at 0.1 µM) 64%.

On to `N#Cc1c(NCCN)nc(NCc2ccccc2)c2c1CCN(Cc1ccccc1)C2`, for which the inhibition of ligand binding by setting is: (at 10 µM) 65% (inactive); (binding inhibition, at 0.1 µM) 15%.

On to `c1ccc(-c2nnc3sc(Cc4cccs4)nn23)cc1`, for which the inhibition of ligand binding (at 10 µM) is 28% (inactive) and the inhibition of ligand binding (binding inhibition, at 0.1 µM) was 13%.

For `CCCNCC1COc2ccccc2O1` (stereo unspecified), the inhibition of ligand binding (at 10 µM) was 2% (inactive) and the inhibition of ligand binding (binding inhibition, at 0.1 µM) worked out at 21%.

`O=c1[nH]c(N/N=C/c2ccc(O)cc2)nc2ccccc12`: the inhibition of ligand binding runs as follows: (at 10 µM) 23% (inactive); (binding inhibition, at 0.1 µM) 37%.

Turning to `CC(=O)c1ccc(NCC(=O)N2CCN(c3ccccc3)CC2)cc1`, the inhibition of ligand binding is, setting by setting: (at 10 µM) 58% (inactive); (binding inhibition, at 0.1 µM) 18%.

For the molecule `COc1ccc(C2Nc3ccccc3C(=O)N2Cc2ccccc2)cc1Cn1nnc2ccccc21` (stereo unspecified), the inhibition of ligand binding was 54% (inactive) (at 10 µM) and 19% (binding inhibition, at 0.1 µM).

`C/C(N)=C(/C#N)C(=O)CSc1nnc(COc2ccccc2Cl)o1`: the inhibition of ligand binding reads like this: (at 10 µM) 20% (inactive); (binding inhibition, at 0.1 µM) 8%.

As to `NC(=O)c1c(NC(=O)c2cc3ccccc3o2)sc2c1CCC2`, the inhibition of ligand binding is 43% (inactive) (at 10 µM) and 5% (binding inhibition, at 0.1 µM).

Turning to `O=C(NC1CCN(C(=O)N2c3ccccc3Sc3ccccc32)CC1)c1ccccc1Cl`, the inhibition of ligand binding (at 10 µM) was 36% (inactive) and the inhibition of ligand binding (binding inhibition, at 0.1 µM) was 37%.

For the molecule `O=C(Cn1ncc2c(=O)oc3ccccc3c21)Nc1nc2ccccc2s1`, the inhibition of ligand binding (at 10 µM) is 7% (inactive) and the inhibition of ligand binding (binding inhibition, at 0.1 µM) was 22%.

On to `CCCCn1c(=O)[nH]c2nc3cc(N)ccc3nc2c1=O`, for which the inhibition of ligand binding is, setting by setting: (at 10 µM) 4% (inactive); (binding inhibition, at 0.1 µM) 1%.

For `CCCC1Nc2ccc(C(=O)O)cc2C2C=CCC12` (stereo unspecified), the inhibition of ligand binding is, setting by setting: (at 10 µM) 22% (inactive); (binding inhibition, at 0.1 µM) 64%.

Turning to `Cc1ccc(C)c(/C(O)=C2/C(=O)C(=O)N(CCN3CCOCC3)C2c2ccco2)c1` (stereo unspecified), the inhibition of ligand binding runs as follows: (at 10 µM) 0% (inactive); (binding inhibition, at 0.1 µM) 52%.

As for `Cc1nnc(NC(=O)Cc2cccs2)s1`, the inhibition of ligand binding is 44% (inactive) (at 10 µM) and 42% (binding inhibition, at 0.1 µM).

For `CCC(=O)Oc1ccc(C(CC)C(CC)c2ccc(OC(=O)CC)cc2)cc1` (stereo unspecified), the inhibition of ligand binding (at 10 µM) was 80% (active) and the inhibition of ligand binding (binding inhibition, at 0.1 µM) was 89%.

`Cc1nnc(N/N=C/c2ccc(O)c([N+](=O)[O-])c2)[nH]c1=O`: the inhibition of ligand binding runs as follows: (at 10 µM) 32% (inactive); (binding inhibition, at 0.1 µM) 20%.

For `CCOC(=O)Cc1cc(=O)n2[nH]c(-c3ccc(C)cc3)cc2n1`, the inhibition of ligand binding was 0% (inactive) (at 10 µM) and 25% (binding inhibition, at 0.1 µM).

As to `CCn1c(SCC(=O)c2ccc(O)c(O)c2)nnc1-c1ccccc1OC`, the inhibition of ligand binding is 54% (inactive) (at 10 µM) and 16% (binding inhibition, at 0.1 µM).

As for `Cc1ccsc1/C=C(\C(=O)c1ccc(OC(C)C)cc1)c1nc2ccccc2o1`, the inhibition of ligand binding by setting is: (at 10 µM) 12% (inactive); (binding inhibition, at 0.1 µM) 40%.

For `Cc1ccc(C(=O)N/N=C/c2ccc([N+](=O)[O-])s2)cc1`, the inhibition of ligand binding runs as follows: (at 10 µM) 40% (active); (binding inhibition, at 0.1 µM) 73%.

As for `CCOC(=O)N1CCN(S(=O)(=O)c2ccc(C(=O)Nc3nc4ccc(F)cc4s3)cc2)CC1`, the inhibition of ligand binding is 34% (inactive) (at 10 µM) and 11% (binding inhibition, at 0.1 µM).

As to `Cc1cc(C)nc(NC(=O)CSc2nn(C)c(=S)s2)n1`, the inhibition of ligand binding (at 10 µM) is 23% (inactive) and the inhibition of ligand binding (binding inhibition, at 0.1 µM) was determined as 34%.

On to `Cc1nn(-c2ccccc2)c(Cl)c1/C=N/Nc1ccc(S(=O)(=O)Nc2ccccc2C(=O)O)cc1[N+](=O)[O-]`, for which the inhibition of ligand binding runs as follows: (at 10 µM) 38% (inactive); (binding inhibition, at 0.1 µM) 12%.

For the molecule `CN(C)C(=O)c1ccc2c(c1)C1C3CCC(C3)C1C(c1ccccc1)N2` (stereo unspecified), the inhibition of ligand binding by setting is: (at 10 µM) 0% (inactive); (binding inhibition, at 0.1 µM) 24%.

In the case of `Cc1cc(C2(c3ccc(O)c(C)c3)OC(=O)c3ccccc32)ccc1O`, the inhibition of ligand binding is 49% (inactive) (at 10 µM) and 11% (binding inhibition, at 0.1 µM).

As for `COc1ccc(Cc2nnc(NC(=O)Cc3cccs3)s2)cc1`, the inhibition of ligand binding (at 10 µM) is 47% (inactive) and the inhibition of ligand binding (binding inhibition, at 0.1 µM) worked out at 47%.
